Assay outcomes deposited in PubChem BioAssay by National Center for Advancing Translational Sciences (NCATS).
Rows were chosen to be rich in hits. Some 2.4% of all compounds tested hit in one or more screens of this group.
D2 PAM-1 = positive allosteric modulators of human D2 dopamine receptor | P14416 | DiscoveRx D2 beta-arrestin cells, luminescence, 90 min; 100% = 57 uM dopamine signal | potentiation, % (concentration not given with the values) | 360,000 compounds, 0.23% hits; in the data active = potentiation above about 50%; inconclusive = mostly about 30% to 49%
Target sequence (P14416 whole entry, looked up): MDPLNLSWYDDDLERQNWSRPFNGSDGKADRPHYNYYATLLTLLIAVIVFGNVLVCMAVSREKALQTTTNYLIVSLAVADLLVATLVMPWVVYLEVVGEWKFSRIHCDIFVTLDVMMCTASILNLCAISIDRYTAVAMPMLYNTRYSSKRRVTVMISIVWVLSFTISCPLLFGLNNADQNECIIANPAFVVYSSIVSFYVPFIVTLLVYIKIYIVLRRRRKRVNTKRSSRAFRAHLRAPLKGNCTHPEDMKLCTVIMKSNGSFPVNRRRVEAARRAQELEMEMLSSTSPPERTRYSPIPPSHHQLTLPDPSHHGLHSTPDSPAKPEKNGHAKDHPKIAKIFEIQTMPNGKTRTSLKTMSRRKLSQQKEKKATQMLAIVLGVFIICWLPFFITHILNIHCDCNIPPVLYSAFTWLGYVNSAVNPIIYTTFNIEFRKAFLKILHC
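D2 cells co-treated with compound plus 50 nM dopamine (EC20) for 90 min at 37 deg C to detect potentiation. Beta-arrestin recruitment was read as enzyme-fragment luminescence after 1 h at ambient temperature. Full response was set by 57 uM dopamine.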
D2 PAM-2 = positively modulates the human D2 dopamine receptor allosterically | HEK293 T-REx D2, calcium flux, EC20 dopamine potentiation | AID 485347 | P14416 | 340,000 compounds, 0.34% hits | potentiation, % at 10 µM;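 active = potentiation over 3 SD above the plate norm, cut at about 30% in these data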; also: 0% is about no effect
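Tetracycline-induced Hek293 Trex D2 cells, force-coupled to calcium, loaded with no-wash calcium dye. Compound added with 180 s kinetic read for agonism, then EC20 dopamine and a further 180 s read for potentiation.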
D2 antagonist = D2 dopamine receptor (human) antagonism. P14416. HEK293 TREx D2 cells, calcium flux, dopamine EC80. inhibition, % at 10 µM. 340,000 compounds, 2% hits; in the data active = inhibition above about 30%; inactive = below that, where a call was filed; also: 0% is about no effect
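Antagonism is scored as inhibition of an EC80 dopamine-evoked calcium signal in a force-coupled, tetracycline-inducible HEK293 T-REx D2 line, with compound present 180 s before agonist.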
D2 ag-1 = activates the human D2 dopamine receptor. P14416. DiscoveRx PathHunter D2 beta-arrestin, luminescence, 90 min; 100% = 57 uM dopamine signal. activation, % (test concentration not listed). 360,000 compounds, 0.084% hits. AID 624465; in the data active = activation above about 40%; inconclusive = between about 15% and that limit
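Agonist mode: compounds alone added to overnight-plated D2 PathHunter cells for 90 min at 37 C, with 57 uM final dopamine (EC100) defining full response. Beta-arrestin recruitment detected by chemiluminescent reagent, read after 1 h at ambient temperature.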
D2 ag-2 = D2 dopamine receptor (human) agonism. HEK293 T-REx D2 cells, calcium flux agonist mode. activation, % at 2 µM. 340,000 compounds, 0.53% hits. AID 485358;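 active = activation over 3 SD above normal in the single-dose calcium agonist read, cut at about 30% in these data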; also: 0% is about no effect
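In this primary screen, compounds producing a positive calcium signal within 180 s of addition to tetracycline-induced, force-coupled HEK293 Trex D2 cells are flagged; cells are dye-loaded with a no-wash calcium kit beforehand.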
D3 ag = confirmation of human D3 dopamine receptor agonists, beta-arrestin; shares compounds with D2 ag-2; DiscoveRx D3 beta-arrestin cells, luminescence, 90 min; Potency, µM (titrated, usually from 76.9 µM), for the others: top-dose activation, hits mostly activators; 2,300 compounds, 4% hits; AID 720506;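 also: potency is read from the fitted curve at half-maximal effect; 100% = dopamine control response; nearly all actives have a fitted effect of over 70% in size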
D2 ag-3 = counter-screen for D3 agonists: human D2 dopamine receptor agonism; shares compounds with D2 ag-2; DiscoveRx PathHunter D2 beta-arrestin, luminescence, 90 min; response scale: percent relative to full dopamine signal; Potency, µM (top dose mostly 76.9 µM), without a hit: top-dose activation, usual class: activators; 2,300 compounds, 5.9% hits; also: potency is read from the fitted curve at half-maximal effect; % of control where 0% means no effect; nearly all actives have a fitted effect of over 70% in size
Starred values were filed as active, the others as inactive; u = inconclusive; x = no result shown. Unless noted, calls follow the shape of the dose curve; as a rule, active = well fitted activation curve with a large enough effect; inconclusive = small, poorly fitted or top-dose-only effect; inactive = flat fitted curve, though single readings scatter.

SMILES	D2 PAM-1	D2 PAM-2	D2 antagonist	D2 ag-1	D2 ag-2	D3 ag	D2 ag-3
COc1cccc(-c2c(C(=O)N/N=C(\C)c3ccncc3)nnn2-c2nonc2N)c1	-10	-6	-10	3	0	x	x
Cc1nc2nc(NC(=O)c3ccc(C(C)(C)C)cc3)[nH]n2c(=O)c1C	x	-5	x	x	1	x	x
COC(=O)Cc1ccc(NC(=S)N2CCN(c3cccc(O)c3)CC2)cc1	-5	-15	24	14	44*	28µM*	u
COc1ccc(NC(=O)CN2CCN(c3ccccc3)CC2)cc1	-8	-23	50*	-1	54*	9%	14%
O=C(CN1CCc2ccccc2C1)NC1CCCC1	-8	9	14	1	-2	2%	4%
CCCOc1ccc(C(=O)NNC(=S)NC(=O)c2ccco2)cc1	-13	-4	15	-9	34*	-6%	-9%
Cc1cc(=O)n2nc(N3CCC(C(=O)N4CCN(c5ccccc5)CC4)CC3)sc2n1	-9	-1	6	5	20	u	26%
COc1ccc(S(=O)(=O)Nc2ccc3oc4c(c3c2)C(=O)CC(C)(C)C4)cc1	x	-1	x	x	x	x	x
COc1cccc(C(=O)C2CCCN(C/C=C/c3ccccc3OC)C2)c1 (stereo unspecified)	-2	-22	0	1	-1	x	x
O=C(c1ccc(C(F)(F)F)cc1)C1CCCN(C(=O)Cn2cncn2)C1 (stereo unspecified)	-13	-4	20	-4	0	-8%	0%
Cc1ccccc1-c1nc(CN2CCC(C(=O)NCc3ccc(F)cc3)CC2)c(C)o1	x	-10	x	x	2	x	x
COc1ccc(OCC(=O)N2CCN(C(=O)c3cccc(F)c3)CC2)cc1	-7	-8	-3	-2	-1	x	x
CN(CCOc1ccccc1Cl)Cc1ccccc1	-3	-28	85*	2	25	u	-3%
CCOP(=O)(OCC)c1nc(-c2ccc(Br)cc2)oc1N1CCCCC1	-4	x	x	-1	x	x	x
O=C1CC(c2cccs2)CC2=C1C(c1ccccc1)n1ncnc1N2 (stereo unspecified)	-5	-6	21	0	0	x	x
Cc1c(Cl)cccc1NC(=O)c1ncn(-c2ccccc2)n1	x	6	x	x	-1	x	x
Nc1ccn(CC(=O)NCCNc2ccc([N+](=O)[O-])cn2)c(=O)n1	-6	-11	-1	-4	0	-7%	-5%
CCOc1ccc(S(=O)(=O)NCCC(=O)NCCOc2ccccc2)cc1	u	-5	-8	-2	0	x	x
FC(F)Sc1ccc(NC(=S)N2CCN(c3ccccn3)CC2)cc1	-6	1	-14	2	31*	u	u
COc1cccc(NC(=O)CN(C)C(=O)Cc2ccc3c(c2)OCCO3)c1	5	-7	-4	4	0	-1%	-3%
Nc1nonc1-c1nc2ccccc2n1CC(=O)Nc1ccc(F)cc1	x	9	x	x	5	x	x
CCc1ccc(Oc2c(C(F)(F)F)oc3c(CN4CCC(C)CC4)c(O)ccc3c2=O)cc1	x	4	x	x	0	x	x
COc1ccc(NC2=NC3(CCCCC3)N=C(N)N2)cc1	-27	18	-22	-2	0	x	x
CCN(CC)S(=O)(=O)c1cc(NC(=O)c2ccc(-n3cncn3)c([N+](=O)[O-])c2)ccc1C	8	-19	-19	6	57*	20%	17%
COc1ccc([C@H]2CC(=O)C=C(c3ccccc3Oc3ccccc3)C2)cc1	-5	-12	7	-5	0	-13%	3%
SMILES	D2 PAM-1	D2 PAM-2	D2 antagonist	D2 ag-1	D2 ag-2	D3 ag	D2 ag-3
O=C(Nc1ccc(F)c(Cl)c1)C1CCN(S(=O)(=O)c2ccc3c(c2)CCCN3C(=O)C2CCC2)CC1	x	-9	x	x	1	x	x
CN1CCCN(Cc2nc(-c3ccc(Cl)cc3)no2)CC1	-14	8	11	-1	1	x	x
COc1cccc(CNC(=O)CSC2=Nc3ccccc3N=C(c3ccc(F)cc3)C2)c1	x	-5	x	x	x	x	x
COc1cc(OC)cc(C(=O)N[C@H](C(=O)Nc2ccccc2N2CCOCC2)C(C)C)c1	-4	-20	8	-1	45*	-3%	-3%
CCOc1ccccc1NC(=O)CSc1nnc2[nH]c(=O)cc(-c3ccccc3)n12	x	12	x	x	0	x	x
COc1cc(NC(=O)CCN2CCN(c3ccccc3F)CC2)cc(OC)c1	-16	-11	40*	10	31*	u	21%
O=c1c2cc([N+](=O)[O-])ccc2nc(CN2CCN(c3ccccn3)CC2)n1-c1ccccc1F	-3	-21	-24	0	27	13%	8%
CCOc1ccc(C(=O)C(CCC(CN(C)C)C(=O)c2ccc(OCC)cc2)CN(C)C)cc1 (stereo unspecified)	-11	16	37*	-1	3	-17%	-3%
COc1ccc2c(c1)c1c(c(=O)n(-c3ccccc3C)c(=O)n1CC(=O)Nc1c(C)cccc1C)n2C	x	2	x	x	0	x	x
CC(=O)SC1CC(=O)N(c2c(C)cccc2C)C1=O (stereo unspecified)	-9	-20	27	-7	55*	-17%	-12%
O=C(CCN1CCN(c2ccccc2F)CC1)Nc1ccc(F)cc1	-75	-16	88*	3	14	u	7%
O=C(O)COc1ccccc1-c1nc(-c2ccccc2)c(-c2ccccc2)[nH]1	7	9	-2	8	0	x	x
CN(C)S(=O)(=O)c1ccc(N2CCCC2)c(C(=O)NNC(=O)COc2cccc(F)c2)c1	-4	2	24	-1	0	-7%	0%
O=C(CNC(=O)c1ccccc1)NCC(=O)OCC(=O)c1ccc(F)cc1	7	x	x	-7	x	-4%	-4%
COc1ccc(SC[C@H](Cc2ccccc2)N2CC[C@@H](O)CCC2=O)cc1	-6	-7	-1	-1	0	x	x
CN(CCNC(=O)c1ccc(CS(=O)(=O)c2c(Cl)cccc2Cl)o1)CCc1ccccc1	-31	-5	0	-1	31*	3%	8%
CC(C)(C)OC(=O)N1CCC(c2c(C(=O)NCCN3CCCC3)cnn2-c2ccc(Cl)cc2)CC1	x	5	x	x	1	x	x
CC(CCCCCCCCC(=O)O)N(CCO)C(=O)OC(C)(C)C (stereo unspecified)	-6	7	-2	-4	0	-2%	-3%
COc1ccc(C(=O)NNC(=O)Cc2ccc([N+](=O)[O-])cc2)cc1	-11	-21	-13	0	42*	1%	-2%
